Bioassay records from PubChem.
A selection: hits, their analogues and other compounds. The true share with any hit is near 0.92%.
WRN helicase inh = blocks human WRN helicase; WRN helicase unwinding, fluorescent forked duplex, kinetic; Potency, µM (titrated, usually from 114 µM), hits mostly inhibitors; 360,000 compounds, 0.46% hits; AID 651768; note: nearly all actives have a fitted effect of over 55% in size
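Screening of the MLSMR collection measured strand separation of a quenched forked DNA duplex (100 nM) by 20 nM WRN with 2 mM ATP, all final. Compounds were preincubated with enzyme 15 min at room temperature.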
APE1 inh = APE1 (human) endonuclease inhibition | recombinant APE1, TAMRA/BHQ-2 abasic DNA cleavage fluorescence | Potency, µM (titrated, usually from 65.8 µM), usual class: inhibitors | 350,000 compounds, 0.35% hits | AID 2517; note: nearly all actives have a fitted effect of over 55% in size
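APE1 at 0.75 nM final was preincubated with compound 15 min at room temperature, then 50 nM double-stranded THF abasic-site substrate (5'-TAMRA/3'-BHQ-2) was added. Fluorescence (ex 525/em 598 nm) was read kinetically; third-minus-first read gave activity.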
RECQ1 inh = inhibitors of human RECQ1 DNA helicase. P46063. RECQ1 DNA unwinding, red fluorescence kinetic read. Potency, µM (titrated, usually from 57.3 µM), usual class: inhibitors. AID 2549. 240,000 compounds, 0.54% hits; note: nearly all actives have a fitted effect of over 30% in size
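RECQ1T1 50 nM; forked duplex (20 bp + 30-nt ss tails) 200 nM, ATP 2 mM final; pH 8.0, 2 mM MgCl2, 2.5 ug/ml poly(dI-dC); 15 min compound preincubation; discontinuous kinetic read over 2 h at RT.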
BLM helicase inh = Bloom syndrome helicase (human) inhibition | 350,000 compounds, 0.2% hits | P54132 | recombinant BLM DNA unwinding, fluorescence dequenching | Potency, µM (doses to about 56.1 µM), hits mostly inhibitors; note: nearly all actives have a fitted effect of over 35% in size
L3MBTL1 block = L3MBTL1 (human) inhibition. Q9Y468. AlphaScreen L3MBTL1–H3K9me1 peptide binding. Potency, µM (highest dose often 57.1 µM), actives largely listed as inhibitors. 230,000 compounds, 0.66% hits. AID 485360; note: nearly all actives have a fitted effect of over 60% in size
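L3MBTL1 50 nM + b-AHA-H3(1-15)K9me1 75 nM, 30 min RT; compound added, 30 min RT; streptavidin donor/Ni-chelate acceptor beads 10 ug/mL each final, 30 min RT dark; AlphaScreen read.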
A number is an active result; 0 = inactive; ? = inconclusive; - = no result shown; [ ] = remark or other dose. Calls come from the whole dose curve; as a rule, active = well fitted curve in the direction sought with a large enough effect; inconclusive = small, poorly fitted or top-dose-only effect, or another doubt; inactive = no such curve, though single readings can be large; an effect the other way counts as inactive or inconclusive.

SMILES	WRN helicase inh	APE1 inh	RECQ1 inh	BLM helicase inh	L3MBTL1 block
COc1cc([N+](=O)[O-])cc(/C=N/NC(=O)c2cccnc2)c1O	0	0	0	0	14µM
COc1ccccc1CNC(=O)C1CCCN(c2nnc(-n3c(C)ccc3C)s2)C1 (stereo unspecified)	-	-	-	0	-
O=C[C@@H]1CCCN1C(=O)[C@@H]1CCCN1C(=O)OCc1ccccc1	-	0	0	-	-
CC1(C)c2ccccc2N2CC(=O)NC21/C=C/c1ccco1 (stereo unspecified)	0	0	0	0	0
Cc1ccc(N2CCOCC2)c2c1C(=O)c1ccccc1C2=O	0	0	0	0	14µM
FC(F)(F)C1=Nc2cccc3cccc(c23)N1	?	0	-	-	2.5µM
COc1cnc(-c2ccccn2)nc1NC(C)C	0	0	0	0	1µM
COc1ccc(CC(=O)Nc2nc3ccccc3[nH]2)cc1	0	0	0	0	0
O=C1c2cccc3cccc(c23)C(=O)N1c1ccc2ncccc2c1	79.4µM	0	0	0	0
COc1ccc(Cn2c3nc4ccccc4nc3c3c(=O)n(Cc4ccco4)c(C)nc32)cc1	-	?	3.5µM	?	-
COc1ccccc1/C=C1/SC(=O)N(CCC(=O)Nc2ccc(S(=O)(=O)Nc3nccs3)cc2)C1=O	?	0	0	0	0
COc1cc(OC)c2c(c1)OC(=O)CC2c1ccccc1OC (stereo unspecified)	-	0	0	0	-
C#C[C@@]1(O)CC[C@@H]2[C@@H]3CCC4=CC(=O)CC[C@@H]4[C@H]3CC[C@]21C	-	0	0	0	-
COc1cc(/C=C2/C(=O)NN(c3ccc(Cl)c(Cl)c3)C2=O)cc([N+](=O)[O-])c1O	50.1µM	0	-	0	-
C=CCc1cc(/C=C/c2nc(O)c([N+](=O)[O-])c(=O)[nH]2)cc(OC)c1O	45µM	?	?	0	?
COc1cc(/C=C2/C(=O)NN(c3cccc(F)c3)C2=O)ccc1OC(=O)c1ccco1	50.1µM	0	0	0	0
CC(C)(C)Cn1nc(-c2ccc(Cl)cc2)c2c(N)ncnc21	-	0	0	0	-
C[N+]12CCCC[C@@H]1CCC(=C(c1cccs1)c1cccs1)C2 (stereo partly specified)	-	-	-	0	-
O=C(O)c1cc(-c2ccc(/C=c3\sc4nc5ccc(Br)cc5n4c3=O)o2)ccc1Cl	-	2.67µM	-	0	28.2µM
COc1cccc(/C=N\NC(=O)c2ccc(Cn3cc(Br)c([N+](=O)[O-])n3)o2)c1O	0	0	0	32µM	0
Cc1cncc(C(=O)O)[n+]1[O-]	-	-	-	0	-
C#Cc1ccc([C@H]2C=C(C(=O)OCC=C)O[C@@H](OCC)[C@@H]2CCCO)cc1	0	0	22µM	0	0
O=c1c2ccccc2sn1-c1nccs1	25µM	0	0	0	0
Cn1cc(-c2nc3cnc(N4CCNCC4)nc3n(C3CC3)c2=O)c2ccccc21	-	?	0	0	-
O=C(COc1ccccc1)NN1C(=O)CSC1=S	0	0	0	0	0
SMILES	WRN helicase inh	APE1 inh	RECQ1 inh	BLM helicase inh	L3MBTL1 block
Fc1ccc(C[n+]2csc3ccccc32)cc1	56µM	0	0	0	0
O=C(CC1SC(=O)N(c2ccccc2)C1=O)Nc1ccccc1 (stereo unspecified)	40µM	0	0	0	0
O=C(NC1=C(Nc2ccc(Cl)cc2)C(=O)c2ccccc2C1=O)c1ccccc1	0	0	0	0	0
Cc1c2ccccc2cc[n+]1CCCS(=O)(=O)[O-]	0	0	0	0	0
COC(=O)CCCC[C@H]1SC[C@H]2NC(=O)N[C@]21O	-	0	0	0	2.2µM
Cc1ccc(S(=O)(=O)Nc2c(C)nn(C)c2C)cc1C	0	0	-	-	0
Cc1ccc(S(=O)(=O)/N=C2\C=C(Nc3cccc(C(=O)O)c3)C(=O)c3ccccc32)cc1	0	0	-	20µM	-
O=C(C#Cc1ccccc1)c1ccccc1	45µM	-	-	-	-
O=S(=O)(c1ccc(NC(=S)NN=C2CCCCC2)cc1)N1CCOCC1	0	35µM	0	0	0
Cc1ccc(-n2c(=O)cc(N3CCN(c4ccccc4Cl)CC3)[nH]c2=O)cc1	-	-	-	0	-
CN1/C(=C\C=C2/SC(=S)NC2=O)C(C)(C)c2ccccc21	28.2µM	25.1µM	31.6µM	?	0
O=C(C#Cc1ccccc1)c1ccc([N+](=O)[O-])cc1	32µM	0	0	0	-
Cc1ccc(C2c3c(C)nn(-c4ccc([N+](=O)[O-])cc4)c3N=C3C(=O)Nc4ccccc4N32)cc1 (stereo unspecified)	-	0	0	0	0
N#CCCS(=O)(=O)c1ccccc1	-	0	0	0	-
CC(C)(C)c1c(Cl)c(O)c(-c2ccccc2)c(=O)n1-c1ccccc1	50µM	0	0	0	32µM
COc1cc(/C=C2/C(=O)NN(c3ccc(Cl)cc3)C2=O)cc(Br)c1O	0	?	-	0	0
CC(=O)[C@@H]1[C@H]2[C@H](C(=O)[C@H]3OC[C@@H]2O3)[C@H]2C=Cc3ccccc3N21	-	0	32µM	0	-
CC1(C)Cc2c(C#N)c(N3CCN(C(=O)c4ccccc4)CC3)nc(-c3ccco3)c2CS1	?	0	0	28.2µM	?
